Test results published in PubChem BioAssay AID1159580 (chemical genetic matrix, 2015).
Screen size: about 5,500 compounds; about 2,000 (36%) were called active. Roughly 18% stayed inconclusive and do not appear here. Rule as the data show it: active = normalized growth mostly below about 0.91 (no sharp cut-off); inconclusive = no clear call, values can overlap the other calls; inactive = mostly above about 0.92. The list shows a part of the results.

Experiment: chemical genetic growth profiling, strain panel (AID 1159580);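 also: tested at 20 µM; growth read once vehicle control cultures reached saturation at 30 °C; 1 = growth at the plate median or of vehicle wells; lower values mean less growth of the strain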
Details: growth OD

Measured: normalized growth

CCCC(C)C1(CC)C(=O)NC(=O)NC1=O (configuration not stated)
inactive: S. cerevisiae deletion strains, locus YJR075W, strain HOC1, active compounds read low 1.04 | S. cerevisiae deletion strains, locus YKL009W, strain mrt4, active compounds read low 1.03 | S. cerevisiae deletion strains, locus YKL068W, active compounds read low 1.01 | S. cerevisiae deletion strains, locus YKL085W, strain MDH1 (second series), active compounds read low 1.02 | S. cerevisiae deletion strains, locus YKL085W, strain MDH1, active compounds read low 1.02 | S. cerevisiae deletion strains, locus YKL160W, strain elf1, active compounds read low 1 | S. cerevisiae deletion strains, locus YKL190W, strain CNB1, active compounds read low 1.02 | S. cerevisiae deletion strains, locus YKR001C, strain vps1, active compounds read low 1.03 | S. cerevisiae deletion strains, locus YKR026C, strain gcn3, active compounds read low 0.998 | S. cerevisiae deletion strains, locus YKR091W, strain srl3, active compounds read low 1 | S. cerevisiae deletion strains, locus YLL001W, strain dnm1, active compounds read low 0.994 | S. cerevisiae deletion strains, locus YLL026W, active compounds read low 1 | S. cerevisiae deletion strains, locus YLL041C, strain sdh2, active compounds read low 1 | S. cerevisiae deletion strains, locus YLR027C, strain aat2, active compounds read low 0.998 | S. cerevisiae deletion strains, locus YLR039C, strain RIC1, active compounds read low 1.1 | S. cerevisiae deletion strains, locus YLR058C, strain SHM2, active compounds read low 1.01 | S. cerevisiae deletion strains, locus YLR102C, strain apc9, active compounds read low 1.02 | S. cerevisiae deletion strains, locus YLR113W, strain HOG1, active compounds read low 0.985 | S. cerevisiae deletion strains, locus YLR221C, strain rsa3, active compounds read low 1 | S. cerevisiae deletion strains, locus YLR258W, strain gsy2, active compounds read low 1 | S. cerevisiae deletion strains, locus YLR262C, strain YPT6 (second series), active compounds read low 1.02 | S. cerevisiae deletion strains, locus YLR262C, strain YPT6, active compounds read low 1.11 | S. cerevisiae deletion strains, locus YLR268W, strain sec22, active compounds read low 1.01 | S. cerevisiae deletion strains, locus YLR320W, strain mms22, active compounds read low 1.01 | S. cerevisiae deletion strains, locus YLR330W, strain CHS5, active compounds read low 1.01 | S. cerevisiae deletion strains, locus YLR342W, strain FKS1 (second series), active compounds read low 1.04 | S. cerevisiae deletion strains, locus YLR342W, strain FKS1, active compounds read low 1 | S. cerevisiae deletion strains, locus YLR357W, strain rsc2, active compounds read low 0.984 | S. cerevisiae deletion strains, locus YLR370C, strain arc18, active compounds read low 1 | S. cerevisiae deletion strains, locus YLR371W, strain rom2, active compounds read low 1.02 | S. cerevisiae deletion strains, locus YLR384C, strain iki3, active compounds read low 0.996 | S. cerevisiae deletion strains, locus YLR418C, strain cdc73, active compounds read low 1.05 | S. cerevisiae deletion strains, locus YML016C, strain PPZ1, active compounds read low 1.01 | S. cerevisiae deletion strains, locus YML032C, strain rad52, active compounds read low 1.02 | S. cerevisiae deletion strains, locus YML120C, strain ndi1, active compounds read low 1.02 | S. cerevisiae deletion strains, locus YML124C, strain tub3, active compounds read low 1.02 | S. cerevisiae deletion strains, locus YMR058W, strain fet3, active compounds read low 1.01 | S. cerevisiae deletion strains, locus YMR078C, strain ctf18, active compounds read low 1.02 | S. cerevisiae deletion strains, locus YMR125W, strain sto1, active compounds read low 0.996 | S. cerevisiae deletion strains, locus YMR129W, active compounds read low 0.997 | S. cerevisiae deletion strains, locus YMR205C, strain PFK2, active compounds read low 0.992 | S. cerevisiae deletion strains, locus YMR223W, strain ubp8, active compounds read low 1.04 | S. cerevisiae deletion strains, locus YMR231W, strain pep5, active compounds read low 1 | S. cerevisiae deletion strains, locus YMR263W, strain SAP30, active compounds read low 1.02 | S. cerevisiae deletion strains, locus YMR307W, strain GAS1, active compounds read low 1.12 | S. cerevisiae deletion strains, locus YNL067W, strain RPL9B, active compounds read low 1.01 | S. cerevisiae deletion strains, locus YNL071W, strain lat1, active compounds read low 1.01 | S. cerevisiae deletion strains, locus YNL128W, strain TEP1, active compounds read low 1.02 | S. cerevisiae deletion strains, locus YNL153C, strain GIM3, active compounds read low 1 | S. cerevisiae deletion strains, locus YNL183C, strain NPR1, active compounds read low 0.922 | S. cerevisiae deletion strains, locus YNL209W, strain ssb2, active compounds read low 1 | S. cerevisiae deletion strains, locus YNL233W, strain BNI4, active compounds read low 1.01 | S. cerevisiae deletion strains, locus YNL248C, strain rpa49, active compounds read low 1 | S. cerevisiae deletion strains, locus YNL250W, strain rad50, active compounds read low 1.02 | S. cerevisiae deletion strains, locus YNL271C, strain bni1, active compounds read low 1.03 | S. cerevisiae deletion strains, locus YNL298W, strain CLA4, active compounds read low 1.03 | S. cerevisiae deletion strains, locus YNL307C, strain MCK1, active compounds read low 1.03 | S. cerevisiae deletion strains, locus YNL322C, strain KRE1 (second series), active compounds read low 0.997 | S. cerevisiae deletion strains, locus YNL322C, strain KRE1, active compounds read low 1.01 | S. cerevisiae deletion strains, locus YNR049C, strain mso1, active compounds read low 0.998 | S. cerevisiae deletion strains, locus YNR052C, strain pop2, active compounds read low 1.02 | S. cerevisiae deletion strains, locus YOL006C, strain TOP1, active compounds read low 1.07 | S. cerevisiae deletion strains, locus YOL012C, strain htz1 1.23 | S. cerevisiae deletion strains, locus YOL147C, strain pex11, active compounds read low 1 | S. cerevisiae deletion strains, locus YOR001W, strain rrp6, active compounds read low 0.999 | S. cerevisiae deletion strains, locus YOR061W, strain CKA2, active compounds read low 1.02 | S. cerevisiae deletion strains, locus YOR069W, strain VPS5, active compounds read low 1.01 | S. cerevisiae deletion strains, locus YOR070C, strain gyp1, active compounds read low 1 | S. cerevisiae deletion strains, locus YOR080W, strain dia2, active compounds read low 0.998 | S. cerevisiae deletion strains, locus YOR083W, strain WHI5, active compounds read low 1.01 | S. cerevisiae deletion strains, locus YOR106W, strain vam3, active compounds read low 1.02 | S. cerevisiae deletion strains, locus YOR136W, strain idh2, active compounds read low 1.02 | S. cerevisiae deletion strains, locus YOR144C, strain elg1, active compounds read low 1.01 | S. cerevisiae deletion strains, locus YOR184W, strain ser1, active compounds read low 1.06 | S. cerevisiae deletion strains, locus YOR231W, strain MKK1, active compounds read low 0.996 | S. cerevisiae deletion strains, locus YOR265W, strain rbl2, active compounds read low 1 | S. cerevisiae deletion strains, locus YOR270C, strain vph1, active compounds read low 1.01 | S. cerevisiae deletion strains, locus YOR290C, strain snf2, active compounds read low 1.02 | S. cerevisiae deletion strains, locus YOR316C, strain cot1, active compounds read low 1.03 | S. cerevisiae deletion strains, locus YPL051W, strain arl3, active compounds read low 1.01 | S. cerevisiae deletion strains, locus YPL055C, strain LGE1, active compounds read low 1.04 | S. cerevisiae deletion strains, locus YPL078C, strain atp4, active compounds read low 0.999 | S. cerevisiae deletion strains, locus YPL106C, strain sse1, active compounds read low 0.996 | S. cerevisiae deletion strains, locus YPL240C, strain hsp82, active compounds read low 1.02 | S. cerevisiae deletion strains, locus YPL241C, strain CIN2, active compounds read low 1.01 | S. cerevisiae deletion strains, locus YPL256C, strain CLN2, active compounds read low 0.981 | S. cerevisiae deletion strains, locus YPR119W, strain clb2, active compounds read low 1.01 | S. cerevisiae deletion strains, locus YPR141C, strain kar3, active compounds read low 1.02 | S. cerevisiae deletion strains, locus YPR163C, strain tif3, active compounds read low 1.01 | S. cerevisiae deletion strains, locus YPR167C, strain met16, active compounds read low 1.02 | S. cerevisiae deletion strains, strain wtn01, active compounds read low 1.02 | S. cerevisiae strains, strain wild type, active compounds read low 1.01
